The campaign covered roughly 290,000 compounds. About 3,300 (1.1%) were called active. The full list was thinned out, with actives kept by preference. Unmarked numbers belong to inactive results. Cut-off read from the data, not from the text of the source: active = binding response below about 67% or above about 130%; inconclusive = no clear call, values can overlap the other calls; inactive = in between.
These molecules were tested against Mitogen-activated protein kinase kinase kinase 2 (Homo sapiens) (UniProt Q9Y2U5) (assay: modulators of MEK5 binding to wildtype MEKK2, primary screen, biochemical, multiplex bead flow cytometry, Alexa488-MEK5 (AID 1531)). Details: Alexa488-MEK5 binding to MEKK2 WT, at 10 µM, actives lie on both sides.

Point of comparison: `CC1=NN(Cc2ccccc2)C(=O)/C1=C/c1ccc(N(C)C)cc1`, binding response (% of control) 109%. Against it:
- CCOc1cc2ccccc2cc1C(=O)Nc1ccccn1 — lower, 108%
- O=c1[nH]cccc1-c1nc2ccccc2n1Cc1ccc(Cl)cc1 — lower, 105%
- Cc1ccc(CNS(=O)(=O)c2ccc3c(c2)N(C)CCO3)cc1 — lower, 94%
- CCOc1ccc(/C=C2\SC(=S)N(NC(=O)c3ccncc3)C2=O)cc1OC — lower, 95%
- COc1cccc(/C=N/Nc2ncc(C(F)(F)F)cc2Cl)c1O — lower, 96%
- O=C1/C(=C\c2ccsc2)NC(=S)N1c1ccccc1 — lower, 87%
- CN(Cc1ccco1)S(=O)(=O)c1nnc(NC(=O)c2ccccc2)s1 — lower, 96%
- CN1CCN(/N=C/c2ccc(-c3ccc([N+](=O)[O-])cc3)o2)CC1 — lower, 103%
- CSc1ccc(/C=N/N2CCN(Cc3ccccc3Cl)CC2)cc1 — lower, 99%
- COc1ccccc1CCNS(=O)(=O)c1cc2c3c(c1)C(C)C(=O)N3CCC2 (configuration not stated) — lower, 85%
- Cc1ccc2c(C)c(C(=O)N(C)Cc3ccncn3)oc2c1C — lower, 98%
- Cc1c(C(=O)N2CCN(c3ccc(F)cc3)CC2)oc2c1C(=O)CCC2 — lower, 104%
- COC(=O)c1ccc(Nc2ncnc3sccc23)cc1 — lower, 102%
- Cc1c(NC(=O)CSc2cccc3cccnc23)c(=O)n(-c2ccccc2)n1C — lower, 99%
- COc1ccc(-n2nnnc2SCC(=O)Nc2ccccc2)cc1 — lower, 104%
- CC(Sc1nc2cc(Cl)ccc2s1)C(=O)Nc1ccc2c(c1)OCO2 (configuration not stated) — lower, 78%
- O=C(COc1ccc(Cl)cc1)Nc1ccc2c(c1)OCO2 — lower, 100%
- COC(=O)c1ccccc1NC(=O)C1CCN(C(=O)N2CCOc3ccccc32)CC1 — lower, 103%
- Oc1ccc(-n2nnnc2SCc2c(F)cccc2Cl)cc1 — lower, 98%
- COc1ccc(CNC(=O)c2ccc(Br)s2)cc1OC — lower, 96%

In the case of `COc1cc(/C=C2\SC(=S)N(Nc3ncc(C(F)(F)F)cc3Cl)C2=O)cc(OC)c1OC`, the binding response (% of control) is reported as 61% [inhibitor] (active).
With `CN(C)c1ccc(/C=C2\NC(=S)N(Cc3ccccc3)C2=O)cc1` the binding response (% of control) was 72% [inhibitor] (active).
For `CN1CCN(/N=C/c2ccc(C#N)cc2)CC1`, the binding response (% of control) was 166% (active).
In the case of `Cc1ccc2c(C)c(C(=O)N3CCN(c4ccncc4)CC3)oc2c1C`, the binding response (% of control) is reported as 159% (active).
In the case of `Cc1c(NC(=O)CSc2nnnn2-c2ccc(C(=O)O)cc2)c(=O)n(-c2ccccc2)n1C`, the binding response (% of control) is reported as -12% (active).
`O=C(Nc1ccc2c(c1)OCO2)c1sc2cc(Cl)ccc2c1Cl` was tested, and the binding response (% of control) was 19% (active).

Source: PubChem BioAssay AID1531 (NMMLSC, 2009)
